This note sets out measurements from PubChem BioAssay (EPA / NIEHS).

Activity calls are given as the source filed them. Rule for the calls: active = hit-call score of the fitted dose curve at least 0.9, where 1 is the maximum; inactive = score below 0.9.

Read-out in test [1]: Cyclin Dependent Kinase Inhibitor 1A (CDKN1A), CDKN1A (gene 1026)
The test is described as follows: LTEA_HepaRG_CDKN1A: Life Technologies and Expression Analysis (LTEA) Assay for Cyclin Dependent Kinase Inhibitor 1A (CDKN1A) using HepaRG (AID 2283450). To be noted: mRNA level, 48 h; actives raise or lower the signal. In a few lines:
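Differentiated HepaRG cells in serum-free induction medium, exposed 48 h in duplicate to eight half-log concentrations up to 100 uM in 0.5% DMSO. mRNA measured by TaqMan qRT-PCR, normalized to ACTB, GAPDH, POLR2A; bidirectional fit versus DMSO.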

Read-out in test [2]: Cyclin D1 (CCND1), CCND1 (gene 595)
The test is described as follows: LTEA_HepaRG_CCND1: Life Technologies and Expression Analysis (LTEA) Assay for Cyclin D1 (CCND1) using HepaRG (AID 2283451). To be noted: mRNA level, 48 h; actives raise or lower the signal. A digest of the protocol:
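Differentiated HepaRG cells exposed 48 h in serum-free induction medium to eight half-log concentrations from 100 uM top, 0.5% DMSO, duplicates. CCND1 mRNA measured by Fluidigm TaqMan qRT-PCR, normalised to ACTB, GAPDH, POLR2A; bidirectional fit.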

Read-out in test [3]: catalase (CAT), CAT (gene 847)
Description: LTEA_HepaRG_CAT: Life Technologies and Expression Analysis (LTEA) Assay for catalase (CAT) using HepaRG (AID 2283452). To be noted: mRNA level, 48 h; actives raise or lower the signal. In a few lines:
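Differentiated HepaRG cells in serum-free induction medium were dosed 48 h in duplicate, eight half-log concentrations from 100 uM in 0.5% DMSO. Transcript measured by TaqMan qRT-PCR, normalised to ACTB/GAPDH/POLR2A, fitted bidirectionally against DMSO.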

Read-out in test [4]: flavin-containing dimethylaniline monooxygenases 3 (FMO3), FMO3 (gene 2328)
Description: LTEA_HepaRG_FMO3: Life Technologies and Expression Analysis (LTEA) Assay for flavin-containing dimethylaniline monooxygenases 3 (FMO3) using HepaRG (AID 2283453). To be noted: mRNA level, 48 h; actives raise or lower the signal. In a few lines:
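HepaRG, 48 h exposure, 8-pt half-log series from 100 uM, 0.5% DMSO vehicle, duplicates; FMO3 transcript by Fluidigm TaqMan qRT-PCR, housekeeping-normalized; gain/loss fit vs DMSO.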

Read-out in test [5]: Cytochrome P450 (CYP1A1), CYP1A1 (gene 1543)
The test is described as follows: LTEA_HepaRG_CYP1A1: Life Technologies and Expression Analysis (LTEA) Assay for Cytochrome P450 (CYP1A1) using HepaRG (AID 2283454). To be noted: mRNA level, 48 h; actives raise or lower the signal. A digest of the protocol: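 Differentiated human HepaRG cells, after 48 h plating, exposed in duplicate for 48 h in serum-free induction medium to 8 half-log concentrations up to 100 uM in 0.5% DMSO. CYP1A1 mRNA by qRT-PCR, normalized to ACTB/GAPDH/POLR2A; bidirectional fit versus DMSO.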

Read-out in test [6]: CFLAR gene, CFLAR (gene 8837)
Description: LTEA_HepaRG_CFLAR: Life Technologies and Expression Analysis (LTEA) Assay for CFLAR gene using HepaRG (AID 2283455). To be noted: mRNA level, 48 h; actives raise or lower the signal. A digest of the protocol:
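HepaRG cells were plated for 48 h, switched to serum-free induction medium, then exposed in duplicate for 48 h to 8 concentrations (top 100 uM, half-log steps, 0.5% DMSO). CFLAR mRNA was measured by qRT-PCR, normalized to ACTB, GAPDH and POLR2A.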

Read-out in test [7]: Forkhead box O1 (FOXO1), FOXO1 (gene 2308)
Description: LTEA_HepaRG_FOXO1: Life Technologies and Expression Analysis (LTEA) Assay for Forkhead box O1 (FOXO1) using HepaRG (AID 2283456). To be noted: mRNA level, 48 h; actives raise or lower the signal. In a few lines: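 Differentiated human HepaRG cells in serum-free induction medium were exposed in duplicate for 48 h to eight half-log concentrations (top 100 uM, 0.5% DMSO). FOXO1 mRNA was measured by TaqMan qRT-PCR, normalised to ACTB, GAPDH and POLR2A, and fitted bidirectionally against DMSO.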

Read-out in test [8]: growth arrest and DNA damage 45 (GADD45A), GADD45A (gene 1647)
The test is described as follows: LTEA_HepaRG_GADD45A: Life Technologies and Expression Analysis (LTEA) Assay for growth arrest and DNA damage 45 (GADD45A) using HepaRG (AID 2283458). To be noted: mRNA level, 48 h; actives raise or lower the signal. In a few lines:
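Differentiated HepaRG cells were exposed in duplicate for 48 h in serum-free induction medium to 8-point half-log concentrations up to 100 uM in 0.5% DMSO. GADD45A mRNA was measured by TaqMan qRT-PCR, normalized to ACTB, GAPDH and POLR2A, with bidirectional fitting versus DMSO.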

Read-out in test [9]: Forkhead box O3 (FOXO3), FOXO3 (gene 2309)
Description: LTEA_HepaRG_FOXO3: Life Technologies and Expression Analysis (LTEA) Assay for Forkhead box O3 (FOXO3) using HepaRG (AID 2283459). To be noted: mRNA level, 48 h; actives raise or lower the signal. A digest of the protocol: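 Differentiated human HepaRG cells in serum-free induction medium were exposed in duplicate for 48 h to eight half-log concentrations up to 100 uM in 0.5% DMSO. FOXO3 mRNA was quantified by qRT-PCR, normalized to ACTB, GAPDH and POLR2A, with bidirectional fitting versus DMSO.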

Read-out in test [10]: ABC Transporter (ABCB1), ABCB1 (gene 5243)
Description: LTEA_HepaRG_ABCB1: Life Technologies and Expression Analysis (LTEA) Assay for ABC Transporter (ABCB1) using HepaRG (AID 2283460). To be noted: mRNA level, 48 h; actives raise or lower the signal. In a few lines:
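Differentiated human HepaRG cells, plated 48 h then switched to serum-free induction medium, were exposed in duplicate to eight half-log concentrations up to 100 uM in 0.5% DMSO for 48 h. ABCB1 mRNA was measured by TaqMan qRT-PCR, normalized to ACTB/GAPDH/POLR2A.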

Read-out in test [11]: growth arrest and DNA damage 45 (GADD45B), GADD45B (gene 4616)
Description: LTEA_HepaRG_GADD45B: Life Technologies and Expression Analysis (LTEA) Assay for growth arrest and DNA damage 45 (GADD45B) using HepaRG (AID 2283461). To be noted: mRNA level, 48 h; actives raise or lower the signal. In a few lines: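 Differentiated human HepaRG cells in serum-free induction medium exposed 48 h in duplicate to eight concentrations, top 100 uM, half-log steps, 0.5% DMSO. GADD45B mRNA by TaqMan qRT-PCR, normalized to ACTB, GAPDH, POLR2A; bidirectional fit versus DMSO.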

Read-out in test [12]: ABC Transporter (ABCC3), ABCC3 (gene 8714)
Description: LTEA_HepaRG_ABCC3: Life Technologies and Expression Analysis (LTEA) Assay for ABC Transporter (ABCC3) using HepaRG (AID 2283462). To be noted: mRNA level, 48 h; actives raise or lower the signal. In a few lines: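 Differentiated human HepaRG cells exposed 48 h in serum-free induction medium, 0.5% DMSO vehicle, 8-point half-log series to 100 uM in duplicate. ABCC3 mRNA by qRT-PCR, normalised to ACTB, GAPDH, POLR2A; bidirectional fit vs DMSO.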

Read-out in test [13]: ABC Transporter (ABCB11), ABCB11 (gene 8647)
Description: LTEA_HepaRG_ABCB11: Life Technologies and Expression Analysis (LTEA) Assay for ABC Transporter (ABCB11) using HepaRG (AID 2283463). To be noted: mRNA level, 48 h; actives raise or lower the signal. In a few lines:
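Differentiated human HepaRG cells were exposed for 48 h in serum-free induction medium to eight half-log concentrations up to 100 uM in 0.5% DMSO. ABCB11 mRNA was quantified by qRT-PCR, normalized to ACTB, GAPDH and POLR2A, and fitted bidirectionally versus DMSO.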

Read-out in test [14]: ABC Transporter (ABCC2), ABCC2 (gene 1244)
Description: LTEA_HepaRG_ABCC2: Life Technologies and Expression Analysis (LTEA) Assay for ABC Transporter (ABCC2) using HepaRG (AID 2283464). To be noted: mRNA level, 48 h; actives raise or lower the signal. A digest of the protocol: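 Differentiated HepaRG cells in serum-free induction medium exposed 48 h to eight half-log concentrations up to 100 uM, 0.5% DMSO, in duplicate. ABCC2 mRNA measured by qRT-PCR (TaqMan, Fluidigm), normalized to ACTB, GAPDH and POLR2A. Fitted in both directions against DMSO.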

Read-out in test [15]: Broad substrate specificity ATP-binding cassette transporter ABCG2 (Homo sapiens) (UniProt Q9UNQ0)
Description: LTEA_HepaRG_ABCG2: Life Technologies and Expression Analysis (LTEA) Assay for ABC Transporter (ABCG2) using HepaRG (AID 2283465). To be noted: mRNA level, 48 h; actives raise or lower the signal. In a few lines: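 Differentiated HepaRG cells in serum-free induction medium were exposed for 48 h, in duplicate, to eight half-log concentrations up to 100 uM in 0.5% DMSO. ABCG2 mRNA was measured by TaqMan qRT-PCR, normalized to ACTB, GAPDH and POLR2A, and fitted bidirectionally versus DMSO.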

Read-out in test [16]: ATP-citrate lyase (ACLY), ACLY (gene 47)
The test is described as follows: LTEA_HepaRG_ACLY: Life Technologies and Expression Analysis (LTEA) Assay for ATP-citrate lyase (ACLY) using HepaRG (AID 2283466). To be noted: mRNA level, 48 h; actives raise or lower the signal. In a few lines: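 Differentiated human HepaRG cells in serum-free induction medium exposed 48 h, in duplicate, to eight half-log concentrations from 100 uM top in 0.5% DMSO; ACLY mRNA measured by qRT-PCR, normalized to ACTB, GAPDH, POLR2A, fitted bidirectionally versus DMSO.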

Read-out in test [17]: Bcl-2 (BAD) gene, BAD (gene 572)
Description: LTEA_HepaRG_BAD: Life Technologies and Expression Analysis (LTEA) Assay for Bcl-2 (BAD) gene using HepaRG (AID 2283469). To be noted: mRNA level, 48 h; actives raise or lower the signal. In a few lines:
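Differentiated human HepaRG cells in serum-free induction medium were exposed in duplicate for 48 h to eight concentrations (top 100 uM, half-log steps, 0.5% DMSO). BAD mRNA was quantified by qRT-PCR normalised to ACTB, GAPDH and POLR2A, with bidirectional fitting versus DMSO.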

Read-out in test [18]: Peroxisomal acyl-coenzyme A oxidase 1 (ACOX1) gene, ACOX1 (gene 51)
The test is described as follows: LTEA_HepaRG_ACOX1: Life Technologies and Expression Analysis (LTEA) Assay for Peroxisomal acyl-coenzyme A oxidase 1 (ACOX1) gene using HepaRG (AID 2283467). To be noted: mRNA level, 48 h; actives raise or lower the signal. A digest of the protocol:
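Differentiated human HepaRG cells were exposed in duplicate for 48 h in serum-free induction medium to eight half-log concentrations up to 100 uM in 0.5% DMSO. ACOX1 mRNA was then quantified by TaqMan qRT-PCR, normalized to ACTB, GAPDH and POLR2A.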

Read-out in test [19]: Alkaline Phosphatase, Placental (ALPP) gene, ALPP (gene 250)
Description: LTEA_HepaRG_ALPP: Life Technologies and Expression Analysis (LTEA) Assay for Alkaline Phosphatase, Placental (ALPP) gene using HepaRG (AID 2283468). To be noted: mRNA level, 48 h; actives raise or lower the signal. In a few lines: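 HepaRG cells plated 48 h, then exposed in duplicate for 48 h in serum-free induction medium to 8-point half-log series from 100 uM in 0.5% DMSO. ALPP mRNA by TaqMan qRT-PCR, normalized to ACTB/GAPDH/POLR2A; bidirectional fit versus DMSO.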

Test [20] is described as follows: CEETOX_H295R_TESTO: CeeTox H295R High-throughput Steroidogenesis Assay for Testosterone (TESTO) (AID 2283457). To be noted: actives raise or lower the signal. A digest of the protocol:
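H295R adrenal cells, passage ≤10, exposed to chemicals for 48 h. Testosterone in medium measured by MTBE extraction and HPLC-MS/MS against a 7-point standard curve. Bidirectional fit versus DMSO; MTT viability checked in the same wells.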

Chain of Broad substrate specificity ATP-binding cassette transporter ABCG2 (Homo sapiens) (Q9UNQ0 whole entry, looked up): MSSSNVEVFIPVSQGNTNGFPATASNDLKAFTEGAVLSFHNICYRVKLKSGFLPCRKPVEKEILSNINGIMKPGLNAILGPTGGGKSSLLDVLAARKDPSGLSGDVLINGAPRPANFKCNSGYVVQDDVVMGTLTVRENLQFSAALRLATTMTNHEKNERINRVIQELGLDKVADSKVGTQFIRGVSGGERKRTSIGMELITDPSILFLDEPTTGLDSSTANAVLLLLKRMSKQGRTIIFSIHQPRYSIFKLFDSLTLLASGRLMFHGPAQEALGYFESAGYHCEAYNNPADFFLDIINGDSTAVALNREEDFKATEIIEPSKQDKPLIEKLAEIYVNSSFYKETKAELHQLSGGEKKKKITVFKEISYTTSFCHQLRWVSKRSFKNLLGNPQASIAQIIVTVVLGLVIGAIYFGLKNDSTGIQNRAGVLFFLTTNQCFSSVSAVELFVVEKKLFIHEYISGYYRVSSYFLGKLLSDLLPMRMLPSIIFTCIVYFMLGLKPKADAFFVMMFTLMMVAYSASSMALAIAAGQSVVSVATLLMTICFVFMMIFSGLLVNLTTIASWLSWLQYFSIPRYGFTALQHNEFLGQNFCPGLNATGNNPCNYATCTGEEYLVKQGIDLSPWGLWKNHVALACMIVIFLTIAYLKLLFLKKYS

Turning to `CCCCCCCCCCCCCCOS(=O)(=O)O`, the call in test [1], in test [2], in test [3], in test [4], in test [6] and in test [7] was inactive. The call in test [8], in [9], in test [10], in test [11], in test [12] and in [13] was inactive. Besides, the outcome in test [14], in [15], in [16] and in test [17] was inactive. In addition, the AC50 in test [5] is 72.7 µM (active).
Regarding `CCCCCCCCCCCCCCCCO`, the call in [1], in test [2], in [4], in [6], in test [7] and in [8] was inactive. The compound was called inactive in test [9], in test [10], in [11], in [12], in test [13] and in test [14]. In addition, the compound was called inactive in [15], in test [16], in [18], in test [19] and in [17]. Besides, the values for the AC50 in test [3] and in [5] were 9.92 µM (active) and 8.36 µM (active), respectively.
For the compound `CCCCCCCCCC[N+](C)(C)[O-]`, the outcome in test [1], in test [2], in test [3], in [4], in test [6] and in [7] was inactive. The compound was called inactive in test [20], in [8], in [9], in test [10], in test [11] and in test [12]. The compound was classed as inactive in test [13], in test [14], in test [15], in test [16], in test [18] and in test [19]. Further, the AC50 in test [5] is 50 µM (active).
